Screens from PubChem.
Hits are enriched below; roughly 18% of the tested compounds scored in any of these assays.
GCN5L2 inh: blocks human GCN5L2 histone acetyltransferase; Q92830; GCN5L2 HAT assay, ThioGlo1 CoA-SH fluorescence; Potency, µM (highest dose often 58.9 µM), inactives show at the top dose activity change, negative = inhibition, actives largely listed as inhibitors; hit rate 0.21% among 390,000; AID 504327
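Titration-based screen in which CoA formation is detected via maleimide probe ThioGlo1 (50uM) turning fluorescent on thiol reaction; substrates H3(1-25) 75uM and acetyl-CoA 70uM, GCN5L2 20nM, 20 min incubation at room temperature.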
DT40 TDP1 no CPT: qHTS for Inhibitors of human tyrosyl-DNA phosphodiesterase 1 (TDP1): qHTS in cells in absence of CPT; DT40 Tdp1-/- hTDP1 cells, no CPT, ATP luminescence, 48 h; Potency, µM (doses to about 46.2 µM), without a hit: at the top dose activity change, negative = growth inhibition, actives largely listed as inhibitors; hit rate 15% among 420,000; note: nearly all actives have a fitted effect of over 55% in size
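Cells were dispensed at 400 per well, compounds added by pin tool, plates incubated ≥48 hr at 37 °C, then CellTiter-Glo added for 30 min at room temperature before luminescence reading. Line: DT40 Tdp1-/- complemented with hTDP1; camptothecin omitted.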
DT40 TDP1 CPT: DT40-hTDP1 cell growth loss with CPT; chicken DT40 Tdp1-/-;hTDP1 cells + 20 nM CPT, ATP luminescence, 48 h; Potency, µM (highest dose often 46.2 µM), for the others: top-dose activity change, negative = growth inhibition, usual class: inhibitors; hit rate 12% among 420,000; note: nearly all actives have a fitted effect of over 55% in size
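Chicken DT40 Tdp1-/- cells stably complemented with human TDP1 were seeded at 400 cells/well in medium containing 20 nM camptothecin, exposed to pin-transferred compounds, and grown at 37 °C for at least 48 hr. Viability was read as ATP luminescence.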
TDP1 inh: TDP1 (human) enzyme inhibition. Q9NUW8. AID 485290. Potency, µM (doses to about 130 µM), for the others: at the highest dose activity change, negative = inhibition, actives largely listed as inhibitors. hit rate 0.28% among 350,000. recombinant TDP1, AlphaScreen DNA substrate cleavage; note: nearly all actives have a fitted effect of over 40% in size
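E. coli-derived human Tdp1, 1 nM final. Cpd preinc 15 min RT; substrate 15 nM final, 5 min RT; AS bead mix 10 ug/ml final, 10 min RT. Signal loss = tyrosine-FITC cleavage. No-enzyme wells = max signal.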
VDR inh: vitamin D3 receptor (human) inhibition. VDR-SRC2-3 peptide fluorescence polarization, 2 h. AID 504847. P11473. Potency, µM, for inactives: max response, negative = inhibition, hits mostly inhibitors. hit rate 0.93% among 400,000
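Measured by FP: displacement of SRC2-3 coactivator peptide from VDR by library compounds, following a two-hour ambient incubation.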
PLK1 PBD inh: inhibitors of human PLK1 polo-box domain binding; Plk1 PBD binding of FITC phosphopeptide, fluorescence polarization; hit rate 2.8% among 360,000; AID 720504; Potency, µM, inactives show max response, negative = inhibition, most hits filed as inhibitors; note: series mostly up to about 57 µM; nearly all actives have a fitted effect of over 65% in size
Target sequence (P53350 whole entry, looked up, the tested form may be a part): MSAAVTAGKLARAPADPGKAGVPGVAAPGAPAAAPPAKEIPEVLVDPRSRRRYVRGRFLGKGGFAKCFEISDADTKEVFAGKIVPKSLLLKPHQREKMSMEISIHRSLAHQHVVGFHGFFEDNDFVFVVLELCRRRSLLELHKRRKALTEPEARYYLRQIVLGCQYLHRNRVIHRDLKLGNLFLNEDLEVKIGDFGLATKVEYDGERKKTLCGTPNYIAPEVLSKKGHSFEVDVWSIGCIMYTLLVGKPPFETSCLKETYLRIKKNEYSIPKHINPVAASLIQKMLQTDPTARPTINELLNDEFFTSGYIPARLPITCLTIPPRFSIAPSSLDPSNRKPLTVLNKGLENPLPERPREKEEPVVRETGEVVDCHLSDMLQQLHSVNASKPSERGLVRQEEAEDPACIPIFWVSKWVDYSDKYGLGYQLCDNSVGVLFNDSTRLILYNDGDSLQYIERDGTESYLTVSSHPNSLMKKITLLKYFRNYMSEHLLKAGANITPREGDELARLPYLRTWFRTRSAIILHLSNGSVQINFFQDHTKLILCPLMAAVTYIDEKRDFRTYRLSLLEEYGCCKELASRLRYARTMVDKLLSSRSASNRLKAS
* hit, by the source's call; ? = inconclusive; nt = no result given; [ ] = dose if it differs, or a comment. Calls come from the whole dose curve; as a rule, active = well fitted curve in the direction sought with a large enough effect; inconclusive = small, poorly fitted or top-dose-only effect, or another doubt; inactive = no such curve, though single readings can be large; an effect the other way counts as inactive or inconclusive. % is set by controls: 0 for no effect and ±100 for the full control effect; potency is the fitted concentration of half-maximal effect.

SMILES	GCN5L2 inh	DT40 TDP1 no CPT	DT40 TDP1 CPT	TDP1 inh	VDR inh	PLK1 PBD inh
NC(=O)c1cc(S(=O)(=O)N2CCc3ccccc3C2)cs1	2%	?	?	nt	?	21µM*
O=C(Nc1cccc(C(F)(F)F)c1)c1ccc2sc([C@H]3C[C@H](O)[C@@H](CO)O3)nc2c1	nt	23µM*	?	nt	nt	-9%
CN(C)Cc1c(C(=O)N/N=C/c2ccc(OCc3c(F)cccc3Cl)cc2)nnn1-c1nonc1N	-9%	13µM*	?	3%	-6%	-7%
Cc1nn(Cc2ccccc2Cl)c(Cl)c1/C=C/C(=O)OCC(=O)NC(N)=O	-2%	2.3µM*	?	0%	-17%	-5%
CCCNS(=O)(=O)c1ccc(CCC(=O)N2CCCCC2)cc1	0%	?	?	4%	?	24µM*
CC(C)CCCC(C)C1CCC2C3CC=C4CC(=O)CC[C@@]4(C)C3CC[C@@]12C (stereo partly specified)	-9%	-1%	4%	-5%[56.1 µM]	?	nt
CN(C)S(=O)(=O)c1cccc(NC(=O)c2sccc2-c2ccccc2)c1	-7%	?	-21%	4%	-12%	5%
CCN(Cc1ccccc1)c1ccc(/C=N/NC(=S)NC(C)C)cc1	-16%	2.9µM*	2.6µM*	5%	-20%	0%
COc1ccc2c3c(n(C(=O)OC(C)(C)C)c2c1)C1CC=C(COC(C)=O)CN1CC3 (stereo unspecified)	nt	16µM*	16µM*	nt	nt	-10%
CN(Cc1ccco1)c1cc(-c2cccc(C#N)c2)ncn1	-5%	-16%	-2%	nt	?	nt
COc1cc2ccccc2cc1C(=O)Nc1ccc(N2CCN(C)CC2)cc1	-16%	?	?	5%	-3%	2%
Cc1ccc(NC(=O)COc2ccccc2)c(NC(=O)c2ccccc2C)c1	nt	21µM*	?	nt	-8%	-6%
COc1ccc(-n2c(C)cc(C(=O)COc3ccc(C)nc3[N+](=O)[O-])c2C)cc1	-9%	3.7µM*	5.2µM*	7%	-6%	5%
O=C(NC(=S)Nc1ccc(S(=O)(=O)Nc2nccs2)cc1)c1ccccc1F	-13%	-29%	?	-1%	?	15µM*
CCOc1ccc(-c2nc3c(C#N)c[nH]n3c2NC2CCCCC2)cc1	-6%	7.3µM*	8.2µM*	11%	-6%	nt
CC(CCCC(C)(C)O)CC1C2=C(CCCC2=O)OC2=C1C(=O)CCC2 (stereo unspecified)	-7%	-10%	-6%	5%	4%	-3%
O=C(CSc1ncnc2ccccc12)Nc1cccc(S(=O)(=O)N2CCCC2)c1	-7%	?	?	3%	15%	-2%
NCCCC[C@H](NC(=O)[C@@H](Cc1ccccc1)NC(=O)[C@H](Cc1c[nH]c2ccccc12)NC(=O)[C@@H](CCCCN)NC(=O)[C@@H](Cc1c[nH]c2ccccc12)NC(=O)[C@@H](N)Cc1cnc[nH]1)C(N)=O	-21%	nt	nt	14%	1%	nt
COc1ccc(C(=O)N2CCC3(CCCN(c4ccc(-c5ccccc5)cc4)C3)CC2)cc1	-2%	?	-19%	nt	?	nt
Cc1cccc(NC(=O)CSc2nncn2N)c1C	nt	-3%	8%	nt	nt	-3%
Cc1ncc(COCc2ccccc2)c(CO)c1OCc1ccccc1	nt	?	?	nt	-4%	1%
Cc1ccc(OCC(=O)Nc2nonc2-c2ccc(C)c(C)c2)cc1C	-1%	?	?	6%	19%	nt
CN(C)S(=O)(=O)Nc1ccc(-c2cn3ccsc3n2)cc1	-1%	-23%	?	3%	-13%	nt
O=C(NC1CCCCC1)N1CCN(C(c2ccccc2)c2ccccc2)CC1	-6%	16µM*	10µM*	7%	4%	-10%
Cc1ccn(-c2ccc(NC(=O)c3cccs3)cc2)n1	-3%	12µM*	?	nt	-26%	-2%
SMILES	GCN5L2 inh	DT40 TDP1 no CPT	DT40 TDP1 CPT	TDP1 inh	VDR inh	PLK1 PBD inh
CC(C)CCC(O)(c1ccccc1)C(CN1CCOCC1)c1ccccc1 (stereo unspecified)	-22%	16µM*	18µM*	nt	-25%	5%
CC1OCC23CC[C@@]4(C)CCC(C)(C)C[C@H]4[C@]2(C)CCC12C3CC[C@@]1(C)C2C(=O)CC(=O)[C@@H]1C (stereo partly specified)	nt	-4%[9.04 µM]	14%[9.04 µM]	6%	11%	nt
COc1cc2ccccc2cc1C(=O)N/N=C/c1cccs1	nt	1.8µM*	2.3µM*	nt	nt	-5%
O=Cc1ccc2[nH]ccc2c1	nt	-2%	7%	nt	nt	nt
Cn1c(S(=O)(=O)c2ccc([N+](=O)[O-])cc2)nc(Br)c1Br	-1%	?	21µM*	4%	0%	-4%
COc1cc(/C=N/NC(=Nc2ccc(C)cc2)c2nc3ccccc3s2)ccc1O	-6%	16µM*	14µM*	8%	19%	-3%
CCC1=C(OC(=O)N(CC)CC)N2C(=O)OC(=NCCOC)[C@]2(C)[C@H]2C1=CC[C@H]1C(=O)N(CC(=O)OC)C(=O)[C@H]12	nt	nt	nt	-2%	nt	nt
Cc1ccc(-c2csc3ncnc(Sc4nnc(CN5CCCCCC5=O)o4)c23)cc1	-2%	6.5µM*	4.1µM*	6%	-28%	-22%
C=CCNC(=O)c1ccc(NC(=O)CC2SC(N3CCCC3)=NC2=O)cc1 (stereo unspecified)	-4%	-1%	8%	0%	-5%	-1%
COc1cc(NC(=O)CSc2nc3[nH]ncc3c(=O)n2-c2ccccc2)cc(OC)c1OC	nt	26µM*	?	nt	nt	3%
Cc1ccc(CSc2nc(-c3cccs3)ccc2C#N)cc1	0%	-22%	-28%	-15%	-19%	nt
O=C(CC(=O)Nc1cccc(F)c1)Nc1cccc(F)c1	1%	?	?	nt	8%	-23%
O=c1c2c(nc3n1CCS3)c1cc(F)ccc1n2Cc1cc(=O)n2cc(Cl)ccc2n1	-16%	-1%	-24%	-1%	-3%	-17%
N=c1c2c(ncn1Cc1ccco1)Oc1cc(O)ccc1C2c1ccccc1 (stereo unspecified)	3%	?	18µM*	2%	-17%	-25%
CS(=O)(=O)NC(=O)CCC/C=C\C[C@H]1C(=O)C[C@@H](O)[C@@H]1/C=C/[C@@H](O)COc1ccccc1	-11%	nt	nt	13%	-29%	nt
CC[C@]12c3[nH]c4ccccc4c3CCN1C(=O)C(CC(=O)NCCCN(C)C)C[C@@H]2C(=O)N1CCN(C(=O)c2ccco2)CC1 (stereo partly specified)	-4%	-3%	-3%	1%	-7%	-7%
